Only some compounds are listed: those with a hit (about 7.5% of all), similar ones and a draw of the others.
Rab9 promoter act – Rab9 promoter activation; Potency, µM (doses to about 9.22 µM), hits mostly activators; Huh7 Rab9 promoter-luciferase reporter, luminescence, 24 h; hit rate 2.8% among 320,000; also: nearly all actives have a fitted effect of over 60% in size
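Cells were plated at 1500 per well in reduced-serum medium with 10% FBS and left 2 h. Compound in DMSO was then added for 24 h at 37 °C. Reporter signal was read by luminescence after 10 min with luciferase detection reagent.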
NPC1 prom act – NPC1 promoter activation | Huh7 NPC1 promoter luciferase reporter, 24 h | Potency, µM (highest dose often 9.22 µM), most hits filed as activators | hit rate 2.4% among 320,000 | AID 485313; also: nearly all actives have a fitted effect of over 60% in size
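Luminescence from an NPC1 promoter-driven luciferase reporter in stably transfected Huh7 cells was measured after 24 h compound treatment at 37 °C, followed by 10 min ambient incubation with luciferase detection reagent.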
ELG1 genotoxic – inducers of genotoxicity in HEK293T ELG1-luciferase cells; HEK293T ELG1-luciferase reporter, luminescence, 16 h; Potency, µM (doses to about 46 µM), most hits filed as activators; hit rate 1.3% among 330,000; AID 504466; also: nearly all actives have a fitted effect of over 60% in size
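Quantitative HTS format in 1536-well plates. HEK293T ELG1-luciferase reporter cells receive test compound and are incubated 16 hr at 37 °C, 5% CO2; ONE-Glo added, 30 min room temperature, then luminescence read.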
FLuc counter – counter-screen for miR-21 project: firefly luciferase inhibitors or activators; hit rate 6.9% among 360,000; AID 588342; P08659; Potency, µM (doses to about 57.5 µM), hits mostly inhibitors; purified FLuc, Km substrates, luminescence inhibition; also: nearly all actives have a fitted effect of over 55% in size
Target sequence (P08659 whole entry, looked up): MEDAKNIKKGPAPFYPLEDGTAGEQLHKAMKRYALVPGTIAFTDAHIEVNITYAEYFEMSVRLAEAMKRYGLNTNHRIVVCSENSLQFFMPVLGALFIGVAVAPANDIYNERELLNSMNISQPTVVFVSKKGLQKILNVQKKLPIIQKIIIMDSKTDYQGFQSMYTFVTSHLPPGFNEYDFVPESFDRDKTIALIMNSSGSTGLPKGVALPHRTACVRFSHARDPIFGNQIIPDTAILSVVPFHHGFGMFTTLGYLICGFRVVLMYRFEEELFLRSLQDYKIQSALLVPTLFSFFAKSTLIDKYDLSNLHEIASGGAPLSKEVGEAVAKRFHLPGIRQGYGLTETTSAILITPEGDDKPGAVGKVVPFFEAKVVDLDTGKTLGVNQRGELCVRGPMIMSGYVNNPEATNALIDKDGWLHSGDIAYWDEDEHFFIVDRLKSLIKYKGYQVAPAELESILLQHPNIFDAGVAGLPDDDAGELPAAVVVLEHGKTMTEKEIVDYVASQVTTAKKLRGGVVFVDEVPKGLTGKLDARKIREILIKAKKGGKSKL
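Purified P. pyralis luciferase, 10 nM final, with Km-level 10 uM D-luciferin and 10 uM ATP in 50 mM Tris acetate pH 7.5, 10 mM Mg acetate, 0.01% Tween-20, 0.05% BSA; 6-point qHTS titration about 60 µM downward; luminescence read.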
SMN2 splice enh – increases expression of the SMN2 splice variant; hit rate 2.8% among 210,000; Potency, µM (top dose mostly 46.1 µM), usual class: activators; HEK293 SMN2-luciferase splicing reporter, luminescence, 30-36 h; also: nearly all actives have a fitted effect of over 55% in size
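HEK293 cells carry an SMN2 minigene-luciferase reporter in which exon 7 inclusion puts luciferase in frame. Cells were seeded at 2000 cells/well, attached for 10-12 hours, then exposed to compounds for 30-36 hours at 37C before ONE-Glo luminescence.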
Each line names hits and unclear results; the compound was inactive in the other large screens; ! = a repeat was not active. Calls follow the shape of the dose curve; as a rule, active = well fitted curve in the direction sought with a large enough effect; inconclusive = small, poorly fitted or top-dose-only effect, or another doubt; inactive = no such curve, though single readings can be large; an effect the other way counts as inactive or inconclusive.

COc1ccc(NC(=O)c2cc(S(=O)(=O)N3CCc4ccccc43)cn2C)cc1	none (no result: SMN2 splice enh)
COc1cc(C)ccc1OCC(=O)Nc1ccc2c(c1)OCO2	Rab9 promoter act 2.8µM, NPC1 prom act inconclusive, ELG1 genotoxic inconclusive, FLuc counter 7.6µM (no result: SMN2 splice enh)
Cc1cccc(C)c1NC(=O)C(Cl)=C(Cl)Cl	none
O=C(N/N=C/c1c(-c2ccccc2)[nH]c2ccccc12)c1cccnc1	FLuc counter 3.01µM, SMN2 splice enh inconclusive
O=C(Nc1ccc2c(c1)CCCN2C(=O)c1ccccc1)c1ccccc1Br	FLuc counter inconclusive (no result: SMN2 splice enh)
Cc1ccc2c(c1)c1ncnc(N3CCOCC3)c1n2C	FLuc counter 15.1µM
CCCCn1c(N)c(N(CC(C)C)C(=O)c2cc(S(=O)(=O)N3CCCCC3)ccc2C)c(=O)[nH]c1=O	none (no result: SMN2 splice enh)
CC(C)C(NS(=O)(=O)c1ccc2c(c1)oc(=O)n2C)C(=O)NCc1ccccc1 (configuration not stated)	none (no result: Rab9 promoter act, NPC1 prom act, ELG1 genotoxic)
CCOC(=O)/C(C#N)=N/Nc1c(S(=O)(=O)Cc2ccco2)csc1C(=O)OC	none (no result: SMN2 splice enh)
Clc1ccc2nc(CSCc3ccccc3)cn2c1	Rab9 promoter act 2µM, NPC1 prom act 1.58µM, ELG1 genotoxic inconclusive, FLuc counter 7.57µM, SMN2 splice enh 12.6µM
NS(=O)(=O)c1ccc(CNC(=S)NCc2ccc(Cl)cc2)cc1	none
C=CCSc1nnc(-c2ccc([N+](=O)[O-])cc2)o1	Rab9 promoter act 3.98µM, NPC1 prom act 3.55µM, ELG1 genotoxic inconclusive, FLuc counter 16.9µM, SMN2 splice enh inconclusive
COc1ccc(NCc2nc3ccccc3n2CCOc2ccc(C)cc2)cc1	ELG1 genotoxic inconclusive, FLuc counter inconclusive
COc1ccc(NC(=O)CSc2ccc3nc(-c4ccccc4)cn3n2)cc1OC	none (no result: Rab9 promoter act, NPC1 prom act, ELG1 genotoxic, SMN2 splice enh)
COc1ccc(-c2cn3nc(SCC(=O)Nc4cc(C)cc(C)c4)ccc3n2)cc1	FLuc counter 3.79µM (no result: Rab9 promoter act, NPC1 prom act, ELG1 genotoxic, SMN2 splice enh)
CC(=O)Nc1cccc(-c2nc3ccccc3s2)c1	Rab9 promoter act 2.2µM, NPC1 prom act inconclusive, ELG1 genotoxic inconclusive, FLuc counter 9.5µM, SMN2 splice enh 13µM
Cn1c(SCC(=O)Nc2nccs2)nnc1C12CC3CC(CC(C3)C1)C2	FLuc counter inconclusive
CCc1ccc(-c2csc(NC(=O)C3=NN(c4ccccc4)C(=O)CC3)n2)cc1	FLuc counter 6µM
COc1cc(/C=N/NC(=O)CCn2c3ccccc3c3ccccc32)ccc1O	none
CSCCC(NC(=O)/C(=C\c1ccc(Cl)cc1)NC(=O)c1ccccc1)C(=O)O (configuration not stated)	none
Cc1ccc2oc(-c3cccc(NC(=O)Cn4cnc5c(=O)n(C)c(=O)n(C)c54)c3)nc2c1	FLuc counter 3.79µM
Nc1nnc(-c2ccccc2[N+](=O)[O-])o1	none
COc1cccc(/C=N/NC(=O)c2ccoc2C)c1O	ELG1 genotoxic 21µM, FLuc counter 8.5µM (no result: SMN2 splice enh)
CC1/C(=C\c2ccc(Cl)cc2)C(=O)C2CC1C2(C)C (configuration not stated)	none
Cc1cc(C)cc(NC(=O)Cn2cc3c(n2)CCCCC3)c1	none
CCN1CCN(Cc2ccc(NC(=O)c3cc(NC(=O)c4cnn(-c5ccccc5)c4N)cc(OC)c3)cc2C(F)(F)F)CC1	FLuc counter 17µM (no result: SMN2 splice enh)
O=c1c(Cl)c(NCCCO)cnn1-c1nc2ccccc2[nH]1	Rab9 promoter act inconclusive, NPC1 prom act inconclusive, ELG1 genotoxic 16µM, FLuc counter 12µM, SMN2 splice enh inconclusive
COc1ccc(NC(=O)N2CCN(S(=O)(=O)c3ccc4c(ccn4C)c3)CC2)cc1OC	none (no result: Rab9 promoter act, NPC1 prom act, ELG1 genotoxic, SMN2 splice enh)
CCC(=O)Nc1cccc(-c2cn3ccccc3n2)c1	Rab9 promoter act inconclusive, NPC1 prom act inconclusive, FLuc counter 11µM, SMN2 splice enh inconclusive
CCc1ccc(Nc2nnc(SCC(=O)NC(=O)c3cccn3C)s2)cc1	ELG1 genotoxic inconclusive, FLuc counter inconclusive
O=C(Cc1ccccc1)Nc1ccc(NC(=O)c2ccco2)nc1	Rab9 promoter act 2.51µM, NPC1 prom act 2.24µM, ELG1 genotoxic inconclusive, FLuc counter 16.9µM, SMN2 splice enh inconclusive
C=CCNC(=S)NNC(=O)c1ccc(C)c(Cl)c1	none
Cc1ccc(/C=C/C(=O)NC2=NCCS2)cc1	Rab9 promoter act 0.501µM, NPC1 prom act inconclusive, ELG1 genotoxic 2.91µM, FLuc counter 1.35µM, SMN2 splice enh 0.501µM
COC(=O)c1c(NC(=O)CCCC(=O)O)sc(C)c1C	none
Nc1n[nH]c(N)c1N=Nc1ccc(Cl)cc1Cl	ELG1 genotoxic inconclusive, FLuc counter 13.5µM (no result: SMN2 splice enh)
CCc1ccc(Nc2nnc(SCC(=O)Nc3cccc(S(=O)(=O)NC4=NCCCCC4)c3)s2)cc1	Rab9 promoter act inconclusive, NPC1 prom act inconclusive, FLuc counter 0.48µM, SMN2 splice enh 13µM
